# Reference: PubChem BioAssay (NCI)
# Several values for one entry are separate records, joined by “and”; a condition that tells them apart may be missing. Equal values may be shown once. About 83,000 compounds went through this panel and 20% of them were active in at least one assay; those are over-represented in the sample as a whole.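 Negative percent growth values reflect cell death: -40 means 40% of the cells present at the start died, and -100 means all died.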 Activity calls are given as the source filed them. Rule for the calls: active = growth percent below 10; inactive = the rest.
# What was measured:
# Test in all cases: NCI-60 one-dose screen, 48 h (100 = growth as untreated, 0 = no growth, -100 = all killed)
# Conditions in all cases: 10 µM unless noted
# [1] = test system: SK-MEL-2 melanoma
# [2] = test system: EKVX NSCLC
# [3] = test system: SN12C renal
# [4] = test system: UO-31 renal
# [5] = test system: TK-10 renal
# [6] = test system: ACHN renal
# [7] = test system: CAKI-1 renal
# [8] = test system: A498 renal
# [9] = test system: CCRF-CEM leukemia
# [10] = test system: MOLT-4 leukemia
SMILES,growth [1],growth [2],growth [3],growth [4],growth [5],growth [6],growth [7],growth [8],growth [9],growth [10]
Nc1ccc(-c2ccc(N)c(Br)c2)cc1Br,44% (inactive),59% (inactive),45.7% (inactive),35% (inactive),75.6% (inactive),76.5% (inactive),50.3% (inactive),74.5% (inactive),19.6% (inactive),27.2% (inactive)
CCCCC(NC(=O)CN1C(=O)/C(=C/C(C)=C/c2ccccc2)SC1=S)C(=O)O (stereo not given),113% (inactive),98.6% (inactive),95.5% (inactive),82.9% (inactive),104% (inactive),97.2% (inactive),89.2% (inactive),68% (inactive),105% (inactive),118% (inactive)
COc1ccc(-c2ccccc2)cc1-c1c(Nc2cc(Cl)cc(Cl)c2O)c(=O)c1=O,-26.5% (active),10.2% (inactive),6.31% (active),6.3% (active),12.8% (inactive),3.24% (active),-12.6% (active),-17.6% (active),19.5% (inactive),13.2% (inactive)
O=c1c2c([nH]c3ccccc13)CCCC2,103% (inactive) and -12% (active),103% (inactive),95.8% (inactive) and 56.5% (inactive),87.6% (inactive) and 50.4% (inactive),104% (inactive) and 62.2% (inactive),96.5% (inactive) and 57.9% (inactive),98.6% (inactive) and 54.6% (inactive),102% (inactive) and 49.1% (inactive),-32.1% (active) and 37.1% (inactive),83.4% (inactive) and 34.7% (inactive)
Cc1ccc(-c2nc([P+](c3ccccc3)(c3ccccc3)c3ccccc3)c(Nc3ccccc3)o2)cc1,-58.8% (active),-2.84% (active),2.84% (active),-23.5% (active),8.06% (active),-11.6% (active),-27.8% (active),-37.9% (active),0.282% (active),-9.22% (active)
COc1cc(N=Nc2ccc(O)c3ncccc23)c2ncccc2c1,61.3% (inactive),65.8% (inactive),68.6% (inactive),16.6% (inactive),69.2% (inactive),4.47% (active),17.3% (inactive),74.9% (inactive),5% (active),6.75% (active)
CN1CCN(Cc2ccc(NC(=O)c3nc4ccc5[nH]ncc5c4c4c3CCCC4)cc2C(F)(F)F)CC1,-63.5% (active),37.2% (inactive),-88.7% (active),-85.9% (active),-86.7% (active),-79.4% (active),-46.6% (active),92.9% (inactive),-11.1% (active),-27% (active)
COc1ccc(/C=C/C(=O)c2cc3c(N)c(C(=O)Nc4ccccc4)sc3nc2C)cc1,53.1% (inactive),47% (inactive),12.5% (inactive),35.2% (inactive),36.9% (inactive),31.4% (inactive),23.1% (inactive),18.6% (inactive),16.3% (inactive),30.9% (inactive)
CCC(=C(c1ccc(OCCCN(C)C)cc1)c1ccc(OCCCN(C)C)cc1)c1ccc(Cl)cc1,-72.1% (active),-86.8% (active),-94.1% (active),-93.6% (active),-85.2% (active),-95.8% (active),-96.1% (active),-86.3% (active),-67.9% (active),-61.9% (active)
Clc1ccc(Nc2nc(Nc3ccc(Cl)cc3)nc(Nc3ccc(-c4cc(-c5cccc(Cl)c5)on4)cc3)n2)cc1,72.9% (inactive),82.9% (inactive),94.4% (inactive),90.1% (inactive),155% (inactive),86.4% (inactive),85.4% (inactive),99.9% (inactive),61% (inactive),7.82% (active)
OCc1cc(CN2CCCCC2)c(O)c2ncccc12,81.3% (inactive),65.5% (inactive),59.9% (inactive),17.7% (inactive),31% (inactive),20.7% (inactive),13% (inactive),91.8% (inactive),29.5% (inactive),36% (inactive)
Oc1ccccc1C=Nc1ccc(N2CCN(c3ccccc3)CC2)cc1,102% (inactive),113% (inactive),102% (inactive),86.3% (inactive),93.8% (inactive),72.9% (inactive),91.9% (inactive),98.6% (inactive),62.2% (inactive),93.5% (inactive)
NC(N)=NC(N)=NCCCc1ccco1,96.1% (inactive),113% (inactive),108% (inactive),102% (inactive),86.2% (inactive),107% (inactive),96.4% (inactive),118% (inactive),101% (inactive),93.2% (inactive)
CCN1CCN(CC(=O)Nc2nc3ccc(NCc4ccc(C)cc4)cc3s2)CC1,75.8% (inactive),72.6% (inactive),63.3% (inactive),61.6% (inactive),93.6% (inactive),85.6% (inactive),50.7% (inactive),94% (inactive),55.8% (inactive),50.5% (inactive)
CN(C)c1ccc2nc3ccc(=O)cc-3sc2c1,13.8% (inactive) and 35.6% (inactive),41.3% (inactive),41.9% (inactive) and 34.5% (inactive),14.8% (inactive) and 31.4% (inactive),60.9% (inactive) and 67.4% (inactive),20% (inactive) and 21.7% (inactive),34.1% (inactive) and 22.3% (inactive),85.7% (inactive),13% (inactive) and 20.1% (inactive),-18.7% (active) and 20.2% (inactive)
Cc1n(Cc2ccc3ccccc3c2)c(Cl)c(Cl)[n+]1Cc1ccc2ccccc2c1,25.5% (inactive),51.1% (inactive),30.7% (inactive),72.1% (inactive),52.5% (inactive),80.8% (inactive),29.2% (inactive),40.3% (inactive),14% (inactive),25.4% (inactive)
COc1cccc(C2C(C#N)=C(N)Oc3cc(OCCCCCC[P+](c4ccccc4)(c4ccccc4)c4ccccc4)ccc32)c1 (stereo not given),-59.2% (active),-0.839% (active),-31.4% (active),39.2% (inactive),-16.5% (active),18% (inactive),-8.91% (active),-30% (active),1.92% (active),-15.8% (active)
CCOC(=O)n1cc(-c2nonc2-c2cn(C)c3ccc(OC)cc23)c2cc(F)ccc21,99.8% (inactive),73.3% (inactive),77.5% (inactive),52.1% (inactive),94.2% (inactive),60.2% (inactive),52.2% (inactive),67.5% (inactive),80.9% (inactive),80.3% (inactive)
COc1ccc(-c2ccc(-c3ccc(C(=N)N)cn3)s2)cc1Cl,-54% (active),-58.4% (active),-81% (active),-89.9% (active),-73.1% (active),-98.2% (active),-98.4% (active),99% (inactive),-36.1% (active),-31.5% (active)
CC1=C2[C@@H](CC1)[C@]1(C)O[C@@](C(C)C)(C[C@H]1OC(=O)CO)[C@H]2OC(=O)C1CC1c1ccccc1 (stereo not given in full),75.8% (inactive),93.8% (inactive),61.5% (inactive),54.2% (inactive),88% (inactive),43.1% (inactive),74.1% (inactive),-20% (active),96.1% (inactive),75.6% (inactive)
CN(Cc1ccccc1)c1nc(Cl)c(C2CC(c3ccc4c(c3)OCO4)=NN2c2cc(Cl)cc(Cl)c2)s1 (stereo not given),101% (inactive),95.1% (inactive),99.1% (inactive),87.5% (inactive),119% (inactive),97% (inactive),84.3% (inactive),115% (inactive),97.1% (inactive),107% (inactive)
Cc1ccc2c(c1)C(C)Cc1c(ncnc1-n1cnc3cc(C)ccc31)N2C (stereo not given),-1.91% (active),47.2% (inactive),31.6% (inactive),31% (inactive),48.7% (inactive),26.6% (inactive),24.6% (inactive),12.2% (inactive),11.4% (inactive),12% (inactive)
Nn1c(-c2ccc(Cl)cc2)nc2c(-c3ccc(Cl)cc3)nc3ccc(Cl)cc3c2c1=O,73.3% (inactive),6.86% (active),-3.15% (active),-24.9% (active),0.823% (active),4.66% (active),14.7% (inactive),21.3% (inactive),-15.8% (active),32.3% (inactive)
COc1ccc(/C=N\Nc2nc(SCC(C)C)nc(-c3ccc(OC)cc3)c2C#N)cc1,87% (inactive),35.1% (inactive),2.1% (active),-53.5% (active),-54.7% (active),-71.7% (active),9.54% (active),-7.9% (active),38.6% (inactive),30.2% (inactive)
